Experimental data published in PubChem BioAssay AID1159580 (chemical genetic matrix, 2015).
Values joined by “and” are separate entries in the source; they are usually repeats but may differ in a detail not shown here. Identical values can stand only once. Among all 5,500 compounds or so, about 2,000 (36%) were called active. Inconclusive results (about 18%) are left out. Rule as the data show it: active = normalized growth mostly below about 0.91 (no sharp cut-off); inconclusive = no clear call, values can overlap the other calls; inactive = mostly above about 0.92. Some of the results follow.

Assay: chemical genetic growth profiling, strain panel (AID 1159580);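 also: tested at 20 µM; growth read once vehicle control cultures reached saturation at 30 °C; 1 = growth at the plate median or of vehicle wells; lower values mean less growth of the strain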
Details: S. cerevisiae deletion strains, growth OD
[1] = locus YGR078C, strain PAC10, active compounds read low
[2] = locus YGR229C, strain SMI1, active compounds read low
[3] = locus YJR075W, strain HOC1, active compounds read low
[4] = locus YAL013W, strain DEP1, active compounds read low
[5] = locus YBR229C, strain ROT2, active compounds read low
[6] = locus YDL101C, strain DUN1, active compounds read low
[7] = locus YDR150W, strain NUM1, active compounds read low
[8] = locus YEL061C, strain CIN8, active compounds read low
[9] = locus YHR030C, strain SLT2, active compounds read low
[10] = locus YJR043C, strain POL32, active compounds read low
[11] = locus YLR039C, strain RIC1, active compounds read low
[12] = locus YLR262C, strain YPT6, active compounds read low
[13] = locus YMR263W, strain SAP30, active compounds read low
[14] = locus YPL055C, strain LGE1, active compounds read low
[15] = locus YPL241C, strain CIN2, active compounds read low

Measured: normalized growth

NC1C=CC=C(C(=O)O)C1 (stereo not given)
inactive: locus YAL040C, strain CLN3, active compounds read low 0.969 | locus YCL061C, strain MRC1 (second series), active compounds read low 0.989 | locus YER002W, strain NOP16, active compounds read low 0.992 | [1] 1 | [2] 0.999 | [3] 0.994 | locus YNL175C, strain NOP13, active compounds read low 0.995 | locus YNL197C, strain WHI3, active compounds read low 0.979 | locus YNL224C, strain SQS1, active compounds read low 1 | locus YOR083W, strain WHI5 (second series), active compounds read low 0.986

Fc1cc2n[nH]nc2cc1Cl
inactive: [4] 1 | [5] 0.989 | [6] 0.97 | [7] 0.919 | [8] 0.992 | [1] 0.972 | [9] 0.977 | locus YHR087W, strain rtc3, active compounds read low 0.997 | [10] 0.997 | [3] 0.958 | [11] 1.06 | locus YLR058C, strain SHM2 (second series), active compounds read low 0.978 | locus YLR085C, strain ARP6, active compounds read low 0.94 | [12] 1.06 | locus YML094W, strain GIM5, active compounds read low 0.979 | locus YMR219W, strain ESC1, active compounds read low 0.985 | [13] 0.931 | locus YNL153C, strain GIM3, active compounds read low 0.995 | locus YNL298W, strain CLA4 (second series), active compounds read low 0.977 | locus YNL322C, strain KRE1, active compounds read low 0.974 | locus YNR030W, strain Alg12, active compounds read low 0.993 | [14] 0.931 | [15] 0.978 | locus YPR135W, strain CTF4, active compounds read low 0.945

CC(=O)O[C@H]1C[C@@H](OC(C)=O)C(C)(C)C2C[C@@H](OC(C)=O)[C@@]3(C)C4=CC(=O)O[C@@H](c5ccoc5)[C@]4(C)CCC3[C@]21C (stereo not given in full)
inactive: [4] 1.01 | locus YAL021C, strain ccr4, active compounds read low 1.02 | locus YAL026C, strain drs2, active compounds read low 1 | locus YAL030W, strain snc1, active compounds read low 0.998 | locus YBL061C, strain skt5, active compounds read low 0.997 | locus YBR009C, strain hhf1, active compounds read low 0.99 | locus YBR021W, strain FUR4, active compounds read low 0.993 | locus YBR023C, strain chs3, active compounds read low 0.982 | locus YBR171W, strain sec66, active compounds read low 1 | [5] 1 | locus YBR231C, strain swc5, active compounds read low 0.989 | locus YBR279W, strain paf1, active compounds read low 1 | locus YCL011C, strain gbp2, active compounds read low 1 | locus YCL016C, strain dcc1, active compounds read low 0.997 | locus YCL029C, strain bik1, active compounds read low 1 | locus YCL061C, strain MRC1, active compounds read low 0.994 | locus YCL069W, strain vba3, active compounds read low 1.01 | locus YCR088W, strain abp1, active compounds read low 0.999 | locus YDL005C, strain med2, active compounds read low 0.989 | locus YDL035C, strain GPR1, active compounds read low 1.01 | locus YDL040C, strain nat1, active compounds read low 0.983 | locus YDL074C, strain BRE1, active compounds read low 0.993 | [6] 1 | locus YDL185W, strain tfp1, active compounds read low 1.01 | locus YDL192W, strain arf1, active compounds read low 1 | locus YDR001C, strain nth1, active compounds read low 1 | locus YDR069C, strain doa4, active compounds read low 0.983 | locus YDR101C, strain arx1, active compounds read low 1 | locus YDR137W, strain rgp1, active compounds read low 0.998 | [7] 1.01 | locus YDR159W, strain sac3, active compounds read low 0.968 | locus YDR162C, strain NBP2, active compounds read low 1.03 | locus YDR195W, strain ref2 0.961 | locus YDR297W, strain sur2, active compounds read low 1 | locus YDR318W, strain mcm21, active compounds read low 1 | locus YDR334W, strain swr1, active compounds read low 0.997 | locus YDR335W, strain msn5, active compounds read low 1 | locus YDR388W, active compounds read low 0.999 | locus YDR392W, strain spt3, active compounds read low 0.963 | locus YDR502C, strain sam2, active compounds read low 0.98 | locus YEL003W, strain gim4, active compounds read low 1.01 | locus YEL037C, strain rad23, active compounds read low 1.02 | locus YEL061C, strain CIN8 (second series), active compounds read low 1 | [8] 0.997 | locus YER015W, strain faa2, active compounds read low 0.998 | locus YER016W, strain bim1, active compounds read low 0.991 | locus YER110C, active compounds read low 0.997 | locus YER111C, strain swi4, active compounds read low 1 | locus YER155C, strain BEM2 (second series), active compounds read low 0.975 | locus YER155C, strain BEM2, active compounds read low 0.995 | locus YER167W, strain BCK2, active compounds read low 1.01 | locus YFR010W, strain ubp6, active compounds read low 1.01 | locus YGL078C, strain dbp3, active compounds read low 1.01 | locus YGL086W, strain mad1, active compounds read low 0.985 | locus YGL167C, strain pmr1, active compounds read low 0.996 | locus YGL173C, strain kem1, active compounds read low 1 | locus YGL227W, strain vid30, active compounds read low 0.998 | locus YGL240W, strain doc1, active compounds read low 0.973 | locus YGL248W, strain PDE1, active compounds read low 1 | locus YGL253W, strain hxk2, active compounds read low 1.01 | [1] 1.01 | locus YGR135W, strain pre9, active compounds read low 0.992 | [2] 1.05 | locus YGR252W, strain gcn5, active compounds read low 0.922 | locus YHR013C, strain ard1, active compounds read low 0.987 | locus YHR027C, strain rpn1, active compounds read low 0.994 | [9] 1.01 and 0.97 | locus YHR079C, strain IRE1 (second series), active compounds read low 1 | locus YHR079C, strain IRE1, active compounds read low 0.982 | locus YHR094C, strain hxt1, active compounds read low 1 | locus YHR129C, strain ARP1, active compounds read low 1.01 | locus YHR142W, strain chs7, active compounds read low 1.03 | locus YHR200W, strain rpn10, active compounds read low 0.993 | locus YIL066C, strain RNR3, active compounds read low 1.01 | locus YIL073C, strain SPO22, active compounds read low 1.03 | locus YIL125W, strain kgd1, active compounds read low 0.995 | locus YIR030C, strain dcg1, active compounds read low 0.998 | locus YJL092W, strain hpr5, active compounds read low 1.01 | locus YJL095W, strain BCK1 (second series), active compounds read low 1 | locus YJL095W, strain BCK1, active compounds read low 1.01 and 0.953 | locus YJL115W, strain asf1, active compounds read low 0.999 | locus YJL129C, strain trk1, active compounds read low 1.01 | locus YJL134W, strain LCB3, active compounds read low 1.01 | locus YJL154C, strain vps35, active compounds read low 0.999 | locus YJL164C, strain tpk1, active compounds read low 1 | locus YJL166W, strain qcr8, active compounds read low 0.994 | locus YJL168C, strain set2, active compounds read low 0.994 | locus YJL187C, strain SWE1 (second series), active compounds read low 1.01 | locus YJL187C, strain SWE1, active compounds read low 0.997 | [10] 1.01 | locus YJR066W, strain TOR1, active compounds read low 0.941 | locus YKL009W, strain mrt4, active compounds read low 0.99 | locus YKL068W, active compounds read low 1.01 | locus YKL085W, strain MDH1 (second series), active compounds read low 0.991 | locus YKL085W, strain MDH1, active compounds read low 0.991 | locus YKL160W, strain elf1, active compounds read low 0.995 | locus YKR001C, strain vps1, active compounds read low 0.992 | locus YKR026C, strain gcn3, active compounds read low 1.01 | locus YKR091W, strain srl3, active compounds read low 1 | locus YLL001W, strain dnm1, active compounds read low 1.02 | locus YLL026W, active compounds read low 0.998 | locus YLL041C, strain sdh2, active compounds read low 1 | locus YLR027C, strain aat2, active compounds read low 0.982 | [11] 1.05 | locus YLR058C, strain SHM2, active compounds read low 1.01 | locus YLR102C, strain apc9, active compounds read low 0.989 | locus YLR113W, strain HOG1, active compounds read low 1.03 | locus YLR221C, strain rsa3, active compounds read low 0.989 | locus YLR258W, strain gsy2, active compounds read low 0.978 | locus YLR262C, strain YPT6 (second series), active compounds read low 0.983 | [12] 1.09 | locus YLR268W, strain sec22, active compounds read low 1.01 | locus YLR320W, strain mms22, active compounds read low 0.977 | locus YLR330W, strain CHS5, active compounds read low 1.01 | locus YLR342W, strain FKS1, active compounds read low 0.991 | locus YLR357W, strain rsc2, active compounds read low 0.994 | locus YLR370C, strain arc18, active compounds read low 1 | locus YLR371W, strain rom2, active compounds read low 0.995 | locus YLR384C, strain iki3, active compounds read low 0.977 | locus YLR418C, strain cdc73, active compounds read low 0.973 | locus YML016C, strain PPZ1, active compounds read low 1 | locus YML032C, strain rad52, active compounds read low 1 | locus YML120C, strain ndi1, active compounds read low 1 | locus YML124C, strain tub3, active compounds read low 0.998 | locus YMR058W, strain fet3, active compounds read low 1.02 | locus YMR078C, strain ctf18, active compounds read low 0.989 | locus YMR125W, strain sto1, active compounds read low 0.998 | locus YMR129W, active compounds read low 1.01 | locus YMR205C, strain PFK2, active compounds read low 1.01 | locus YMR223W, strain ubp8, active compounds read low 0.988 | locus YMR231W, strain pep5, active compounds read low 0.962 | [13] 1.01 | locus YMR307W, strain GAS1, active compounds read low 1.05 | locus YNL067W, strain RPL9B, active compounds read low 1.01 | locus YNL071W, strain lat1, active compounds read low 1.01 | locus YNL183C, strain NPR1, active compounds read low 0.961 | locus YNL209W, strain ssb2, active compounds read low 0.992 | locus YNL233W, strain BNI4, active compounds read low 1.02 | locus YNL248C, strain rpa49, active compounds read low 1 | locus YNL250W, strain rad50, active compounds read low 1.01 | locus YNL271C, strain bni1, active compounds read low 1 | locus YNL298W, strain CLA4, active compounds read low 0.995 | locus YNL307C, strain MCK1, active compounds read low 0.995 | locus YNL322C, strain KRE1 (second series), active compounds read low 0.992 | locus YNR049C, strain mso1, active compounds read low 1 | locus YNR052C, strain pop2, active compounds read low 0.995 | locus YOL006C, strain TOP1, active compounds read low 1 | locus YOL012C, strain htz1 0.751 | locus YOL147C, strain pex11, active compounds read low 0.996 | locus YOR001W, strain rrp6, active compounds read low 0.979 | locus YOR061W, strain CKA2, active compounds read low 1 | locus YOR069W, strain VPS5, active compounds read low 0.999 | locus YOR070C, strain gyp1, active compounds read low 1.01 | locus YOR080W, strain dia2, active compounds read low 0.981 | locus YOR083W, strain WHI5, active compounds read low 1.01 | locus YOR106W, strain vam3, active compounds read low 1 | locus YOR136W, strain idh2, active compounds read low 0.991 | locus YOR144C, strain elg1, active compounds read low 0.99 | locus YOR184W, strain ser1, active compounds read low 0.999 | locus YOR231W, strain MKK1, active compounds read low 0.978 | locus YOR265W, strain rbl2, active compounds read low 0.993 | locus YOR270C, strain vph1, active compounds read low 1.04 | locus YOR290C, strain snf2, active compounds read low 1 | locus YOR316C, strain cot1, active compounds read low 1 | locus YPL051W, strain arl3, active compounds read low 0.977 | [14] 1.01 | locus YPL078C, strain atp4, active compounds read low 1 | locus YPL106C, strain sse1, active compounds read low 0.975 | locus YPL240C, strain hsp82, active compounds read low 0.997 | [15] 1.01 | locus YPL256C, strain CLN2, active compounds read low 0.957 | locus YPR119W, strain clb2, active compounds read low 0.995 | locus YPR141C, strain kar3, active compounds read low 1.01 | locus YPR163C, strain tif3, active compounds read low 1 | locus YPR167C, strain met16, active compounds read low 0.995 | strain wtn01, active compounds read low 0.993
